Activity calls are given as the source filed them. Where a call stands in place of a potency, no number is given. The call rests on the fitted dose curve.
Potency means the concentration at half of the fitted maximal effect.

This test in a line: G protein-coupled receptor (GPCR) small molecule agonists, calcium flux assay: HEK293 wild type cell line counter screen (AID 1920065). Particulars: HEK293 WT calcium flux, fluorescence, agonist mode; series mostly up to 57.6 µM. An excerpt: U.S. Tox21 Program National Center for Advancing Translational Sciences [NCATS] Division of Preclinical Innovation [DPI] U.S. Environmental Protection Agency [EPA] National Institutes of Environmental Health Sciences [NIEHS] National Toxicology Program [NTP] U.S. Food and Drug Administration [FDA] Assay overview: The increased intracellular calcium release that occurred upon G protein-coupled receptor (GPCR) activation led to the frequent use of calcium flux assays to detect GPCR activation. For the purpose of studying and screening compounds that may activate GPCR, receptor-overexpressing models were typically generated using Hek293 wild-type (WT) cells. In order to eliminate the compounds that may have induced calcium release for non-specific activation, a counter-assay utilizing calcium flux on Hek293 WT cells was performed. The data were formulated in order to serve as a control for any calcium flux detection utilizing Hek293 cells with either GPCR overexpression or gene modification. The procurement of Hek293 WT cells from ATCC. Fluorescence intensity can be utilized to determine the activation of the compound in a calcium flux assay. As a counter control, this cell line was utilized to screen the Tox21 10K compound library.
Assay Protocol Summary: Hek293 cells were dispensed at 1500cells/4uL/well in 1536-well black wall/clear bottom plates using a multidrop dispenser. After the assay plates were incubated at a 37 C/5% CO2 incubator for 18 hours, 4 uL of Calcium Dye Solution was added to each well. The plates were incubated at 37 C for 1 hour. For agonist mode, 23 nL of compounds dissolved in DMSO, positive control (ATP) or DMSO only was transferred to the assay plate by a pin tool station. The fluorescence intensity in the plates was measured using FDSS 7000EX kinetic plate reader with a filter set of Ex/Em=480/540 for 3 min at 1 sec intervals. Each test compound was measured at 15 concentrations and in triplicates.
(In general: Calcium flux is commonly read through the fluorescence of an indicator in the cells.)
For the compound `CCOC(=O)c1ccc(C#Cc2ccc3c(c2)C(C)(C)CCS3)nc1`, the Potency entry is “inactive”.

Consider `c1ccc(-c2nc[nH]c2-c2ccccc2)cc1`, for which the Potency entry is “inactive”.

With `CC(C)C(C)C`, the Potency result is “inactive”.

`c1ccc(OCc2ccc(CCCN3CCOCC3)cc2)cc1`: the Potency entry was “inactive”.

For `CCCCCCCC/C=C\CCCCCCCC(=O)NCc1ccc(O)c(OC)c1`, the Potency result was “inactive”.

Regarding `CC(C)(c1ccccc1)c1ccccc1`, the Potency entry was “inactive”.

Consider `COCCOC(=O)CC#N`, for which the Potency entry is “inactive”.

Consider `O=C(Nc1ccccc1)c1cc(Cl)ccc1O`, for which the Potency was 12.3 µM (active).

For the compound `CCCC/C=C/C=C\C=O`, the Potency result was “inactive”.

In the case of `c1ccc2sc(SN(C3CCCCC3)C3CCCCC3)nc2c1`, the Potency result is “inactive”.

With `CC(=O)N(CC(O)CO)c1c(I)c(C(=O)NCCO)c(I)c(C(=O)NCC(O)CO)c1I` (stereo not given), the Potency result is “inactive”.

On to `CC1(CO)CN(c2ccccc2)NC1=O` (stereo not given), for which the Potency result was “inactive”.

Consider `C=Cc1ccncc1`, for which the Potency entry was “inactive”.

Turning to `Cc1ccc(S(=O)(=O)NC(=O)NC2CCCCC2)cc1`, the Potency result is “inactive”.

With `Oc1cccc(Nc2ccccc2)c1`, the Potency entry was “inactive”.

With `CCCCCc1ccc(O)cc1`, the Potency entry was “inactive”.

Consider `COc1cc(C(C)=O)ccc1OCCCN1CCC(c2noc3cc(F)ccc23)CC1`, for which the Potency entry was “inactive”.

With `NS(=O)(=O)c1ccc(C(=O)O)cc1`, the Potency entry is “inactive”.

`Cc1cc(=O)oc2cc(N(C)C)ccc12`: the Potency entry is “inactive”.

As for `C=C1CCC2CC1C2(C)C` (stereo not given), the Potency entry is “inactive”.

Take `COC(=O)CCCCCCCC(=O)OC`: the Potency result was “inactive”.

Consider `Cc1cnc(C(=O)NCCc2ccc(S(=O)(=O)NC(=O)NC3CCCCC3)cc2)cn1`, for which the Potency result was “inactive”.

In the case of `Cc1ccc(O)c(O)c1`, the Potency result is “inactive”.

For the compound `SCCc1cnccn1`, the Potency entry was “inactive”.

Regarding `CC(C)CCCCCOC(=O)CCCCC(=O)OCCCCCC(C)C`, the Potency result was “inactive”.

Regarding `CC(Cc1ccc(O)c(O)c1)C(C)Cc1ccc(O)c(O)c1` (stereo not given), the Potency result is “inactive”.

With `Nc1nc2ccc(OC(F)(F)F)cc2s1`, the Potency entry is “inactive”.

As for `[O-][N+](=Nc1ccccc1)c1ccccc1`, the Potency result was “inactive”.

With `C=C(C)C(=O)OCCOc1ccccc1`, the Potency entry is “inactive”.

Consider `COC(=O)[C@]1(C)CCC[C@@]2(C)[C@H]1CC=C1C=C(C(C)C)CC[C@@H]12`, for which the Potency result is “inactive”.

Turning to `COc1cc(C)cc(O)c1`, the Potency result was “inactive”.

Turning to `CCCCc1cc2ccccc2c(OCCN(C)C)n1`, the Potency result was “inactive”.

In the case of `C[C@H](CCC(=O)O)[C@H]1CC[C@H]2[C@@H]3CC[C@@H]4C[C@H](O)CC[C@]4(C)[C@H]3C[C@H](O)[C@]12C`, the Potency result was “inactive”.

For `NCc1ccccc1`, the Potency entry is “inactive”.

As to `Brc1cc(-c2ccc(Br)c(Br)c2Br)cc(Br)c1Br`, the Potency entry is “inactive”.

`CC(C)C(=O)OCCc1ccccc1`: the Potency entry is “inactive”.

In the case of `COc1ccc2cc(S(=O)(=O)N[C@H](CC(=O)N[C@H](Cc3ccc(CN4[C@H](C)CCC[C@@H]4C)cc3)C(=O)N(C)C(C)C)c3ccc4c(c3)OCO4)ccc2c1`, the Potency entry is “inactive”.

Regarding `CC1=C(Br)C(=O)C(Br)=C/C1=C(/c1ccccc1S(=O)(=O)O)c1cc(Br)c(O)c(Br)c1C`, the Potency entry is “inactive”.

Consider `CC1CCN(CCCC(=O)c2ccc(F)cc2)CC1`, for which the Potency entry was “inactive”.

For `CC(C)NC(=O)NC(C)C`, the Potency entry is “inactive”.

Values taken from PubChem BioAssay (Tox21).
